This is part of a sample that, as a whole, favours compounds with a hit. Of some 83,000 tested, about 20% had one in any assay.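 96-well plates, one dose, 48 hours. Percent growth reported; active if below 10.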 A number with no mark means an inactive call. Activity calls are given as the source filed them.

Holding throughout (assay): NCI-60 one-dose screen, 48 h (100 = growth as untreated, 0 = no growth, -100 = all killed)
The subject of one assay is SR leukemia. Conditions: 10 µM unless noted.
The test system of a further assay is RPMI-8226 leukemia. As to conditions: 10 µM unless noted.
For another assay, the system named is OVCAR-8 ovarian. Conditions: 10 µM unless noted.
For a further assay, the system named is OVCAR-5 ovarian. Conditions: 10 µM unless noted.
A further assay deals with OVCAR-4 ovarian. As to conditions: 10 µM unless noted.
A further assay concerns SK-OV-3 ovarian. As to conditions: 10 µM unless noted.
In another assay the test system is IGROV1 ovarian. As to conditions: 10 µM unless noted.
Another assay relates to OVCAR-3 ovarian. Conditions: 10 µM unless noted.
A further assay relates to NCI/ADR-RES ovarian. Conditions: 10 µM unless noted.
Another assay has as its system T-47D breast. Conditions: 10 µM unless noted.
For another assay, the system named is BT-549 breast. Conditions: 10 µM unless noted.
The next assay has as its system MDA-MB-435 melanoma. As to conditions: 10 µM unless noted.
A further assay relates to SW-620 colon. As to conditions: 10 µM unless noted.
In the next assay the test system is MCF7 breast. Conditions: 10 µM unless noted.
In another assay the test system is HCT-116 colon. As to conditions: 10 µM unless noted.
Another assay relates to HCC-2998 colon. As to conditions: 10 µM.
Another assay has as its system KM12 colon. Conditions: 10 µM unless noted.
Another assay deals with HS 578T breast. As to conditions: 10 µM.

As to `COCCN1CCN(Cc2ccc(-c3n[nH]c4c3C(=O)c3c(NC(=O)NN5CCOCC5)cccc3-4)cc2)CC1`, the growth with SR leukemia was -10.3% (active); with RPMI-8226 leukemia it was -37.4% (active); in the assay on OVCAR-8 ovarian, -13.4% (active); in the assay on OVCAR-5 ovarian it was 9.54% (active); in the assay with OVCAR-4 ovarian it was -0.503% (active); in the assay with SK-OV-3 ovarian it was -7.89% (active). Further, the growth is -10.9% (active) in the assay with IGROV1 ovarian; 9.5% (active) in the assay on OVCAR-3 ovarian; 5% (active) in the assay with NCI/ADR-RES ovarian; 12.7% in the assay on T-47D breast; -24.2% (active) in the assay with BT-549 breast; -46.4% (active) in the assay with MDA-MB-435 melanoma. The growth in the assay on SW-620 colon is -25% (active); in the assay on MCF7 breast, -33.2% (active); in the assay with HCT-116 colon, -48.2% (active); in the assay with HCC-2998 colon, -35.8% (active); in the assay on KM12 colon, -66.3% (active).

`Cc1c(NC(=O)OC[C@@H]2COCCN2)cn2ncnc(Nc3ccc4c(cnn4Cc4cccc(F)c4)c3)c12`: the growth was -4.38% (active) with SR leukemia; 5.44% (active) in the assay with RPMI-8226 leukemia; -4.01% (active) in the assay on OVCAR-8 ovarian; 7.38% (active) in the assay on OVCAR-5 ovarian; 24% in the assay on OVCAR-4 ovarian; -9.89% (active) in the assay with SK-OV-3 ovarian. The growth is -4.73% (active) in the assay on IGROV1 ovarian; 12.8% in the assay with OVCAR-3 ovarian; 19.8% in the assay with NCI/ADR-RES ovarian; -16.7% (active) in the assay with T-47D breast; 0.365% (active) with BT-549 breast; 2.07% (active) in the assay on MDA-MB-435 melanoma. Also, the growth was 1.74% (active) with SW-620 colon; 1.5% (active) with MCF7 breast; 0.842% (active) in the assay with HCT-116 colon; 3.83% (active) in the assay with HCC-2998 colon; 8.03% (active) with KM12 colon.

`CN1CCN(c2ccc(C(=O)Nc3n[nH]c4ccc(Cc5cc(F)cc(F)c5)cc34)c(NC3CCOCC3)c2)CC1`: the growth with SR leukemia was -28.6% (active); in the assay with RPMI-8226 leukemia, -29.6% (active); in the assay with OVCAR-8 ovarian, 22.6%; with OVCAR-5 ovarian, 1.41% (active); with OVCAR-4 ovarian, -6.27% (active); in the assay with SK-OV-3 ovarian, 20.1%. Further, the growth with IGROV1 ovarian was -46.1% (active); in the assay on OVCAR-3 ovarian, 32.8%; with NCI/ADR-RES ovarian, 10.8%; in the assay with T-47D breast, -65.6% (active); with BT-549 breast, 10.6%; in the assay on MDA-MB-435 melanoma, -86.5% (active). The growth in the assay on SW-620 colon is -79.2% (active); in the assay with MCF7 breast, -72% (active); with HCT-116 colon, -95.5% (active); in the assay with HCC-2998 colon, -81.3% (active); with KM12 colon, -72.5% (active).

For `Clc1ccc2c(NCCNc3nc(N4CCCC4)nc4ccccc34)ccnc2c1`, the growth in the assay on SR leukemia is -22.6% (active); with RPMI-8226 leukemia, -18.2% (active); in the assay with OVCAR-8 ovarian it was 3.61% (active); in the assay with OVCAR-5 ovarian, 23.6%; in the assay on OVCAR-4 ovarian, -7.19% (active); in the assay on SK-OV-3 ovarian it was -63.3% (active). In addition, the growth with IGROV1 ovarian was 3.56% (active); with OVCAR-3 ovarian, -65.8% (active); in the assay with HS 578T breast, 19.9%; in the assay with NCI/ADR-RES ovarian, 60.2%; with T-47D breast, -14% (active); in the assay on MDA-MB-435 melanoma, -41.3% (active). Also, the growth with MCF7 breast was 28.5%; in the assay with HCT-116 colon it was -63.6% (active); in the assay with HCC-2998 colon it was 7.18% (active); in the assay on KM12 colon it was 10.9%.

In the case of `CC(C)(C)CC(C)(C)Nc1c(-c2c(O)c3ccccc3oc2=O)nc2c(Cl)cc(C(F)(F)F)cn12`, the growth with SR leukemia was 104%; with RPMI-8226 leukemia, 99.2%; in the assay on OVCAR-8 ovarian, 102%; with OVCAR-5 ovarian, 109%; in the assay with OVCAR-4 ovarian, 100%; in the assay with SK-OV-3 ovarian, 93%. The growth in the assay with IGROV1 ovarian was 90.4%; in the assay with OVCAR-3 ovarian, 112%; in the assay with HS 578T breast, 103%; in the assay with NCI/ADR-RES ovarian it was 108%; in the assay on T-47D breast, 95.3%; in the assay on MDA-MB-435 melanoma, 103%. In addition, the growth in the assay on SW-620 colon was 102%; with MCF7 breast, 107%; in the assay on HCT-116 colon it was 70.4%; with KM12 colon it was 103%.

Regarding `COc1cc2c(cc1OCCCCN1CCN(CC(=O)Nc3ccc(Cl)cc3C(=O)c3ccccc3Cl)CC1)N=CC1CCCN1C2=O` (configuration not stated), the growth was -66.7% (active) with SR leukemia; -74% (active) in the assay on RPMI-8226 leukemia; -65.5% (active) with OVCAR-8 ovarian; -51.7% (active) with OVCAR-5 ovarian; -91.4% (active) in the assay on OVCAR-4 ovarian; -76% (active) in the assay on SK-OV-3 ovarian. For the same compound, the growth was -88.2% (active) in the assay with IGROV1 ovarian; -94.6% (active) in the assay with OVCAR-3 ovarian; -66.4% (active) with HS 578T breast; 2.24% (active) in the assay with NCI/ADR-RES ovarian; -65.4% (active) in the assay with T-47D breast; -93.8% (active) in the assay on MDA-MB-435 melanoma. Besides, the growth with SW-620 colon is -57% (active); in the assay on MCF7 breast, -67.1% (active); in the assay on KM12 colon, -55.5% (active).

`CC(C)(C)c1cnc(CSc2cnc(NC(=O)C3CCNCC3)s2)o1`: the growth is 0.401% (active) with SR leukemia; -8.04% (active) in the assay with RPMI-8226 leukemia; 5.71% (active) with OVCAR-8 ovarian; 14.9% in the assay with OVCAR-5 ovarian; 9.94% (active) in the assay on OVCAR-4 ovarian; 6.31% (active) in the assay on SK-OV-3 ovarian. Besides, the growth with IGROV1 ovarian is 9.86% (active); in the assay on OVCAR-3 ovarian it was 20.2%; in the assay on NCI/ADR-RES ovarian, 53%; in the assay with T-47D breast, -7.81% (active); in the assay with BT-549 breast, 0.761% (active); in the assay with MDA-MB-435 melanoma it was -58.7% (active). For the same compound, the growth is 5.06% (active) in the assay with SW-620 colon; 3.72% (active) in the assay on MCF7 breast; 2.22% (active) with HCT-116 colon; 0.238% (active) with HCC-2998 colon; 3.58% (active) with KM12 colon.

For the compound `Cc1ccc(NC(=O)Nc2ccc(Nc3ncnc4sc5c(c34)CCOC5)cc2)cc1Cl`, the growth in the assay with SR leukemia was 89%; in the assay on RPMI-8226 leukemia, 105%; in the assay on OVCAR-8 ovarian, 91.9%; with OVCAR-5 ovarian, 114%; in the assay on OVCAR-4 ovarian it was 121%; in the assay with SK-OV-3 ovarian, 73.4%. Also, the growth in the assay on IGROV1 ovarian was 99.1%; in the assay on OVCAR-3 ovarian, 102%; with NCI/ADR-RES ovarian, 106%; in the assay with T-47D breast, 58.5%; with BT-549 breast it was 101%; in the assay with MDA-MB-435 melanoma, 103%. In addition, the growth in the assay with SW-620 colon was 133%; in the assay on MCF7 breast it was 82.8%; with HCT-116 colon, 101%; in the assay on HCC-2998 colon, 112%; with KM12 colon, 105%.

Source of the values: PubChem BioAssay (NCI).
